The text below walks through data of PubChem BioAssay AID2654 (Johns Hopkins Ion Channel Center, 2010).

Results with a measured potency or affinity are listed apart. Activity calls are given as the source filed them.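 How the source made its calls: active means increase of the KCNQ2 potassium channel current at -35 mV by at least one tested dose; inactive means no tested dose increases that current.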

The assay deals with Potassium voltage-gated channel subfamily KQT member 2 (Rattus norvegicus) (UniProt O88943). Put plainly: potentiation of rat KCNQ2 current – cell-based, retigabine-insensitive compounds, dose response (AID 2654). The settings on record: KCNQ2-CHO cells, automated patch clamp current potentiation; at 30 µM (top of the series).
Chain of Potassium voltage-gated channel subfamily KQT member 2 (Rattus norvegicus) (O88943 whole entry, looked up): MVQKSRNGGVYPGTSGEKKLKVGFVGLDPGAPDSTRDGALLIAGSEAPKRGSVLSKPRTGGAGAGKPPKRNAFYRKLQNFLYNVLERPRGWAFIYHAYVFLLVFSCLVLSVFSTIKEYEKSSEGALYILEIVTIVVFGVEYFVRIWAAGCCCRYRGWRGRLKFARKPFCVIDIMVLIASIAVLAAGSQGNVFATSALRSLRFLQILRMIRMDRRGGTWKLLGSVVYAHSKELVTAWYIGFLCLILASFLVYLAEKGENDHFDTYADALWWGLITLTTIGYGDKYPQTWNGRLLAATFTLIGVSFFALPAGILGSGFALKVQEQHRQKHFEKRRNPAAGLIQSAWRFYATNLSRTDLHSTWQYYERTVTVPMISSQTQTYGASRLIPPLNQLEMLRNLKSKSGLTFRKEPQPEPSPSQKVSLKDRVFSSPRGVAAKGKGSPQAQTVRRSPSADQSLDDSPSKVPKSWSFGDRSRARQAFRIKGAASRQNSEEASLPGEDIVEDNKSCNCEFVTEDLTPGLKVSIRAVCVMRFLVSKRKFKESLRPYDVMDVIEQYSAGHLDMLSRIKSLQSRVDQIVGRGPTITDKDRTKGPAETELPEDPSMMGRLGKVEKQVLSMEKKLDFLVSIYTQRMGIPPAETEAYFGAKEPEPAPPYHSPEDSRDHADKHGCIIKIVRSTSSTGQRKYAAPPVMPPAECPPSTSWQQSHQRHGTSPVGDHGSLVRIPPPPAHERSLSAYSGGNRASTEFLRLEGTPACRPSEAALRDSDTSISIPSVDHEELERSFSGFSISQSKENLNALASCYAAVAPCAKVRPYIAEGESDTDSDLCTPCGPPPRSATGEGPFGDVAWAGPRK
With `COc1ccc(Cl)cc1NC(=S)Nc1cccnc1`, the “potentiation” value was 3.47 (inactive).
`S=C(Nc1ccc(Cl)cc1)Nc1cccnc1`: the “potentiation” value was 18.5 (inactive).
As for `Cc1cncc(NC(=O)NCc2ccc(Cl)cc2Cl)c1`, the “potentiation” value is -19.5 (inactive).
Turning to `O=C(Nc1cccnc1)N(CC1CC1)c1ccccc1`, the “potentiation” value was -0.98 (inactive).
As to `CCOc1ccccc1NC(=O)Nc1cccnc1`, the “potentiation” value was -2.96 (inactive).
Turning to `COc1cc(NC(=S)Nc2cccnc2)cc(OC)c1`, the “potentiation” value was 4.44 (inactive).
`Cc1ccc(Cl)cc1NC(=S)Nc1cccnc1`: the “potentiation” value was 8.95 (inactive).
With `Fc1ccc(NC(=S)Nc2cccnc2)c(Cl)c1`, the “potentiation” value is 10.5 (inactive).
On to `COc1cccc(NC(=O)Nc2cccnc2)c1`, for which the “potentiation” value is 38.6 (inactive).
With `Cc1ccc(NC(=S)Nc2cccnc2)cc1` the figure was 12.9 (inactive); with `Cc1nc(F)ccc1NC(=O)NCc1ccc(Cl)cc1Cl`, 0.46 (inactive); with `Cc1ccc(NC(=O)Nc2cccnc2)c(C)c1`, 36.1 (inactive).
Consider `Cc1nc(F)ccc1NC(=O)Nc1cccc(F)c1`, for which the “potentiation” value was 13.9 (inactive).
On to `O=C(Nc1cccnc1)Nc1ccc2c(c1)CCC2`, for which the potentiation turned out to be 103.
With `O=C(Nc1cccnc1)Nc1ccc(Cl)cc1Cl`, the “potentiation” value is 2.74 (inactive).
On to `Cc1ccnc(NC(=O)Nc2cccc(F)c2)c1`, for which the “potentiation” value is -0.24 (inactive).
`Fc1ccc(NC(=S)Nc2cccnc2)cc1`: the “potentiation” value was 25.8 (inactive).
Turning to `O=C(Nc1cccc(Cl)c1)N(CC1CC1)c1cccnc1`, the “potentiation” value is -18.1 (inactive).
With `Cc1ccnc(NC(=O)NCc2ccc(Cl)cc2Cl)c1` the figure was -3.77 (inactive); with `COc1nccc(NC(=O)Nc2cccc(F)c2)n1`, -18.8 (inactive); with `S=C(NCc1ccco1)Nc1cccnc1`, 7.03 (inactive).
For the compound `Fc1ccc(NC(=S)Nc2cccnc2)c(F)c1F`, the “potentiation” value was 6.35 (inactive).
Take `O=C(NCc1ccc(Cl)cc1Cl)Nc1nccs1`: the “potentiation” value was 12.4 (inactive).
The result for `COc1ccc(C)cc1NC(=O)Nc1cccnc1` reads 0.86 (inactive); that for `Cc1ccc(CNC(=S)Nc2cccnc2)cc1`, -2.47 (inactive); that for `O=C(Nc1cccnc1)N1CCOCC1`, 12.8 (inactive).
The result for `O=C(Nc1cccnc1)Nc1cc(Cl)cc(Cl)c1` reads 1.48 (inactive).
